A selection: hits, their analogues and other compounds. The true share with any hit is near 0.98%.
Keap1-Nrf2 PPI: Keap1-Nrf2 protein-protein interaction inhibitors, primary screen, biochemical, fluorescence polarization, single point; 340,000 tested, 0.15% active; AID 504523, 2011; Keap1 Kelch-Nrf2 peptide fluorescence polarization, 1536-well; inhibition, % at 9.4 µM; in the data active = inhibition above about 12%;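 note: human Keap1 Kelch domain with fluorescein labeled Nrf2 9mer peptide probe; 0% = neutral control wells and 100% = peptide positive control; higher means more block of Keap1 binding to Nrf2 peptide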
LANA-H2B inh: blockers of LANA interaction with H2A/H2B – biochemical, FP readout, HTS, primary screen. Protein LANA1 (Human herpesvirus 8 type P (isolate GK18)), Q9QR71. cell-free LANA-H2A/H2B peptide, fluorescence polarization. inhibition, % (concentration not given with the values). 320,000 tested, 0.6% active; in the data active = inhibition mostly above about 10%, no sharp cut-off; inactive = mostly below about 6.7%
Target sequence (Q9QR71 whole entry, looked up): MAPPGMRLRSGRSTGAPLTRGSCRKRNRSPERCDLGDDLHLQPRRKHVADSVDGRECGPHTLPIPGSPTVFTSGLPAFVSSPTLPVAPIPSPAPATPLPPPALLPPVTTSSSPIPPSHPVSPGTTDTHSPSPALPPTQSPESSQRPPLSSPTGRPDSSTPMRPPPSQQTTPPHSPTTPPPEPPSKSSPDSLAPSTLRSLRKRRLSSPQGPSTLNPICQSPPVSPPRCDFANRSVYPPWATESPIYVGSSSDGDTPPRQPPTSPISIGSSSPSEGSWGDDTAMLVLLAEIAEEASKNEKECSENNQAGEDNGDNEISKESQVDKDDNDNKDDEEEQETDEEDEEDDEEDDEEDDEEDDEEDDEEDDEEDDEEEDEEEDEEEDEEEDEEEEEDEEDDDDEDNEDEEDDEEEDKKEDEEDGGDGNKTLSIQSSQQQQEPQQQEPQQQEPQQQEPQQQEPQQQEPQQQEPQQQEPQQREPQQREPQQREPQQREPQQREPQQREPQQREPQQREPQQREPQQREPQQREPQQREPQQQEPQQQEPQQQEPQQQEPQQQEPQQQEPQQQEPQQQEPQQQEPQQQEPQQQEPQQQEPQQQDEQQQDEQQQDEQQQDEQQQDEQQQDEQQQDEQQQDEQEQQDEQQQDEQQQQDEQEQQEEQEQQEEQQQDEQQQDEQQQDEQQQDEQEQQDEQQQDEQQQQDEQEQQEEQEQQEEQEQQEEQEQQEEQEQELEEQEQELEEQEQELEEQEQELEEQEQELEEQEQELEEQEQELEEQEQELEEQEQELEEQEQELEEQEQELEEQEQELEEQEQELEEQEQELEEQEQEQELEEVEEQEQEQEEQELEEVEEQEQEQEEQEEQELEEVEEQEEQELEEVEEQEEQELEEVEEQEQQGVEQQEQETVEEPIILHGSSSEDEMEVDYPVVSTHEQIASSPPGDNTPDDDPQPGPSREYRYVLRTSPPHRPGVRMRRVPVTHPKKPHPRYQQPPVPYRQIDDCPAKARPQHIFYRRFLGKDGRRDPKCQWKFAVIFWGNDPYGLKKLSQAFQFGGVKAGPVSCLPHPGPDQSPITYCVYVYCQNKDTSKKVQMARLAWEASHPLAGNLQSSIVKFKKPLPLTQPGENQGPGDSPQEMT
cardiac RTF act: cardiac RTF calcium sensitivity activators, primary screen, biochemical, IANBD-TnC fluorescence, EC20 calcium | activation, % at 7.2 µM | IANBD-labeled TnC RTF fluorescence at EC20 calcium; 0% EC20 calcium, 100% full calcium | Troponin I, cardiac muscle (Homo sapiens) + Troponin T, cardiac muscle (Homo sapiens) + … | AID 493008, 2010 | 340,000 tested, 0.24% active;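 active = activation above the mean over all tested compounds plus 3 SD, cut at about 30% in these data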;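 note: rise in fluorescence read as greater calcium sensitivity of cardiac thin filaments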
LANA DNA inh: inhibitors of KSHV C-LANA binding to DNA, primary screen, biochemical, fluorescence polarization, FAM-LBS DNA, MBP-C-LANA, single point; Kaposi's sarcoma herpesvirus LANA C-terminal domain (residues 932-1162) DNA binding; inhibition, % at 9 µM; 340,000 tested, 0.078% active;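 active = highest replicate inhibition at or above 60% at 9 µM, even if other replicates fall short; inactive = all replicates below 60% inhibition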;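 note: 0% = neutral control wells and 100% = 4 µM acridine orange control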
Cardiac RTF inh: cardiac RTF calcium sensitivity inhibitors, primary screen, biochemical, IANBD-TnC fluorescence, EC70 calcium | Troponin I, cardiac muscle (Homo sapiens) + Troponin T, cardiac muscle (Homo sapiens) + … | IANBD-labeled cardiac RTF, Ca2+ fluorescence | inhibition, % at 7.15 µM | 340,000 tested, 0.12% active;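 active = inhibition above the mean inhibition of all tested compounds plus 3 SD, cut at about 17% in these data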;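 note: assay run at fixed EC70 calcium of 1.6 mM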
* marks the source's active call; other numbers are inactive results; i = inactive; nt = no result shown; + = active, no number.

SMILES	Keap1-Nrf2 PPI	LANA-H2B inh	cardiac RTF act	LANA DNA inh	Cardiac RTF inh
O=S(=O)(c1ccc(=S)[nH]c1)N1CCCCCC1	-1	38*	9	0	-1
c1cnc2ccc3ncccc3c2c1	-3	-1	6	-1	-8
COc1cccc(C2C=C(c3ccc(Br)s3)Nc3ncnn32)c1OC (configuration not stated)	-10	0	37*	17	-39
COc1ccc(S(=O)(=O)N(C)C)cc1NC(=O)c1ccc2c(c1)NC(=O)C(C)S2 (configuration not stated)	-1	nt	-4	0	-2
COc1ccc(NC(=O)[C@H](C)NC(=O)C2CCN(S(=O)(=O)c3ccc(C)cc3)CC2)cc1	-2	5	4	-2	0
COc1ccccc1N1C(=O)[C@@H]2C(C(=O)CN3C(=O)c4ccccc4C3=O)=NN[C@@H]2C1=O	nt	32*	nt	nt	nt
CCCCNc1ccc2c3c(cccc13)C(=O)N(CCCC)C2=O	10	nt	+	27	i
Cn1cc(CCNC(=O)C2CCC(=O)N(CCc3ccc(Cl)cc3)C2)cn1 (configuration not stated)	1	-4	0	0	1
CC(=O)Nc1ccc(NC(=O)COc2cccc3c2OC(C)(C)C3)cc1	3	2	-6	-1	-2
O=c1c2ccccc2nc2n1CCC2	3	-3	-1	2	3
Cc1ccc(C2=CC(c3ccc(C)cc3)n3ncnc3N2)cc1 (configuration not stated)	1	-2	1	0	-11
COc1cc2cc(CCCOC(=O)c3ccc(C(F)(F)F)cc3)oc(=O)c2cc1OC	-5	-5	3	2	9
Fc1ccc(CN2C3=NCCCN3c3ccccc32)cc1	2	59*	-3	0	-10
O=C(NCc1ccc(F)cc1)c1cc(S(=O)(=O)N2CCCCC2)ccc1Cl	-7	79*	0	5	0
CC(C)CC(NC(=O)c1cccc(Cl)c1)C(=O)O (configuration not stated)	-4	-6.2*	0	0	0
CN(Cc1ccccc1Br)C(=O)CN1C(=O)NC2(CCCCCC2)C1=O	0	2	-5	-1	-7
CC(=O)NCC1(O)CCCC(C)C1 (configuration not stated)	-1	19*	0	-2	-15
O=C1NC(c2ccc(Br)cc2)Nc2ccccc21 (configuration not stated)	-6	2	1	107*	0
COc1ccc(S(=O)(=O)NCC(=O)N(Cc2ccco2)C(C(=O)NC(C)(C)C)C(C)C)cc1 (configuration not stated)	0	0	-3	1	-44
Cc1nnsc1C(=O)Nc1ccc(S(=O)(=O)N2CCC(C)CC2)cc1	0	1	0	1	-5
CCN1CCN(C(CNS(=O)(=O)c2ccc(OC)cc2)c2cccnc2)CC1 (configuration not stated)	7	14*	8	1	-7
CCOC(=O)C(CC)n1cnc2c(nnn2-c2ccc(F)cc2)c1=O (configuration not stated)	5	-5	-2	1	-5
Cc1cccc(Oc2coc3cc(OC(=O)c4cncc(Br)c4)ccc3c2=O)c1	-4	3.5*	11	-2	-13
CSCCC(NC(=O)c1ccccc1Cl)C(=O)N1CCCCCCC1 (configuration not stated)	0	0	3	-5	-4
CN(C)CCOCCOc1ccc(Cl)cc1Br	-6	12*	-2	1	-6
SMILES	Keap1-Nrf2 PPI	LANA-H2B inh	cardiac RTF act	LANA DNA inh	Cardiac RTF inh
COCCN(CCOC)Cc1c(O)ccc2c1O/C(=C\c1ccc(C)o1)C2=O	-17	2	147*	14	-86
CC(C)n1cnnc1SCC(=O)Nc1ccc(N2CCCCC2)cc1	3	2	-2	-2	-4
CNCCCCOc1ccccc1Cc1ccccc1	nt	2	nt	nt	nt
O=C(NCCc1ccc(F)cc1)c1cccc2c1C(=O)c1ccc(N3CCC(Cc4ccccc4)CC3)cc1S2(=O)=O	-6	3	117*	14	-178
Nc1c(Cl)ncnc1NCC(O)CO (configuration not stated)	3	-1	1	-1	-13
O=C1ON=C(c2ccccc2)/C1=C/c1ccc(OS(=O)(=O)c2ccccc2)cc1	-4	121*	1	8	12
CCN(CC(=O)Nc1ccc(NC(C)=O)cc1)C(=O)c1cccc(N2C(=O)c3ccccc3C2=O)c1	-1	nt	-5	-2	2
CCCCC(=O)N/N=C/c1ccc(-c2ccc([N+](=O)[O-])cc2)o1	-3	3	0	2	4
O=c1[nH]c(NC2CCCCC2)c([N+](=O)[O-])c(=O)[nH]1	-4	8	4	0	2
CCOC(=O)c1cnc2ccccc2c1Nc1ccc2c(c1)OCCO2	-1	16*	-3	0	-3
CCCN1C(=O)c2cccc3c(N4CCCCC4)ccc(c23)C1=O	-4	13	75*	3	-72
O=C(N/N=C1\CCCc2c1[nH]c1ccc(Cl)cc21)c1ccncc1	-3	44*	10	-3	-3
CC1(C)CC(=O)C=C(c2ccc(F)nc2)C1	-5	2	-2	2	8
O=C(CN1CCc2[nH]c3ccccc3c2C1)N1CCCCC1	0	18*	-4	1	-2
COc1ccc(C(=O)NC(CCSC)C(=O)N2CCCCCC2)cc1 (configuration not stated)	0	31*	-9	0	8
Cc1onc(-c2c(Cl)cccc2Cl)c1C(=O)N1CCCc2ccccc21	-4	0	2	0	-2
CC(C(=O)Nc1nnc(C2CC2)s1)N1C(=O)C2CC=CCC2C1=O (configuration not stated)	2	13*	7	2	-17
O=C(CCN1CCCCO1)N1CCCC(Nc2ccc(F)cc2)C1 (configuration not stated)	-1	3	1	0	-1
CN1CCC(N(C)C(=O)CCc2nc3ccccc3n2-c2ccccc2)CC1	-3	2	-2	2	6
O=C(COC(=O)c1cc(S(=O)(=O)N2CCOCC2)ccc1O)Nc1ccc2c(c1)OCO2	1	-6	-6	1	-11

High-throughput results: PubChem BioAssay, several laboratories
